# PubChem BioAssay (EPA / NIEHS)
# Inconclusive results are not listed. Some compounds were tested as several samples or in several runs, with calls that do not always agree. Active and inactive are the calls of the source. The calls were made as follows, unless noted: active = hit-call score of the fitted dose curve at least 0.9, where 1 is the maximum; inconclusive = response in the unintended direction; inactive = score below 0.9.
# What was measured:
# [1] = target: Nuclear receptor subfamily 1 group I member 2 (Homo sapiens) (UniProt O75469); experiment: NVS_NR_hPXR: NovaScreen (NVS) Nuclear Receptor Binding Assay for human Pregnane X Receptor (PXR) (AID 2283365);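 also: a drop in FRET signal versus DMSO baseline means the compound binds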
# Nuclear receptor subfamily 1 group I member 2 (Homo sapiens), sequence (O75469 whole entry, looked up): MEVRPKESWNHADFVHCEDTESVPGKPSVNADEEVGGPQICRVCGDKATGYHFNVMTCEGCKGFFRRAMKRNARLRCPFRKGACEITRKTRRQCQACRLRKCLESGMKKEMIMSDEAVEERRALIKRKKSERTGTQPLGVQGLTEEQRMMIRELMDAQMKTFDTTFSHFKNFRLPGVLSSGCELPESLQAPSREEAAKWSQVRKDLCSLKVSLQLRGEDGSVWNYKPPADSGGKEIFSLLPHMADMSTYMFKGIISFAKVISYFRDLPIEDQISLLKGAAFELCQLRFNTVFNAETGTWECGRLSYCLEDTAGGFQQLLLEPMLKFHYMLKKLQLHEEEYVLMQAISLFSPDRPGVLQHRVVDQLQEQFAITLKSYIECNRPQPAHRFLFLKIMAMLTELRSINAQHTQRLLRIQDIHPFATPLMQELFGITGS
# Summary of the method: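 Read-out: TR-FRET, human PXR, 2 h post-dosing, cell-free. Loss of signal vs DMSO taken as binding activity; 25 uM primary, concentration series secondary.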
# [2] = target: Estrogen receptor beta (Homo sapiens) (UniProt Q92731); experiment: OT_ER_ERbERb_1440: Odyssey Thera (OT) 24-hour HEK293T Protein-Complementation Assay for Estrogen Receptor-beta/-beta Homodimer (AID 2283380);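 also: scored as signal increase over DMSO baseline for both agonists and antagonists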
# Estrogen receptor beta (Homo sapiens), sequence (Q92731 whole entry, looked up, the tested form may be a part): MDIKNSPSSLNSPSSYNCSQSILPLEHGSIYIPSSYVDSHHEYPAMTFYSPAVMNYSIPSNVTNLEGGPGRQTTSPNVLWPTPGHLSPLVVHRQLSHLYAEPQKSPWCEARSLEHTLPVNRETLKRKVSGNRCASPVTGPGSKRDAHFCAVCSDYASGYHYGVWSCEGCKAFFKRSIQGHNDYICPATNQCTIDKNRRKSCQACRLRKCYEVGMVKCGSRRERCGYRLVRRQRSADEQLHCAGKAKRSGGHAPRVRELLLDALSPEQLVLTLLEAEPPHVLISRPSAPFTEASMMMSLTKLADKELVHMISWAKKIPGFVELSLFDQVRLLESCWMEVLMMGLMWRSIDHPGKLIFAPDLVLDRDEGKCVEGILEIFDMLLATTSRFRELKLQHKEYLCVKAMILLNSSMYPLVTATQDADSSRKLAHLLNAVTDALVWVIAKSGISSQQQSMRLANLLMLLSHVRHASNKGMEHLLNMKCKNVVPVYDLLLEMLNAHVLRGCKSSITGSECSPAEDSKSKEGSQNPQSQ
# Summary of the method: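 HEK293T cells stably expressing ER beta LBD (aa 310-547) homodimer fragment-complementation reporter, dosed 24 h. Cells formaldehyde-fixed, Draq5-stained; gain in nuclear (agonist) or nuclear plus cytoplasmic (antagonist) fluorescence versus DMSO read by laser scanning cytometry.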
# [3] = target: Estrogen receptor (Homo sapiens) (UniProt P03372); experiment: OT_ERa_GFPERaERE_0480: Odyssey Thera (OT) 8-hour HeLa Transcription Induction Assay for Estrogen Receptor (AID 2283381; active = hit-call score of the fitted dose curve at least 0.9, where 1 is the maximum; inactive = score below 0.9)
# Estrogen receptor (Homo sapiens), sequence (P03372 whole entry, looked up): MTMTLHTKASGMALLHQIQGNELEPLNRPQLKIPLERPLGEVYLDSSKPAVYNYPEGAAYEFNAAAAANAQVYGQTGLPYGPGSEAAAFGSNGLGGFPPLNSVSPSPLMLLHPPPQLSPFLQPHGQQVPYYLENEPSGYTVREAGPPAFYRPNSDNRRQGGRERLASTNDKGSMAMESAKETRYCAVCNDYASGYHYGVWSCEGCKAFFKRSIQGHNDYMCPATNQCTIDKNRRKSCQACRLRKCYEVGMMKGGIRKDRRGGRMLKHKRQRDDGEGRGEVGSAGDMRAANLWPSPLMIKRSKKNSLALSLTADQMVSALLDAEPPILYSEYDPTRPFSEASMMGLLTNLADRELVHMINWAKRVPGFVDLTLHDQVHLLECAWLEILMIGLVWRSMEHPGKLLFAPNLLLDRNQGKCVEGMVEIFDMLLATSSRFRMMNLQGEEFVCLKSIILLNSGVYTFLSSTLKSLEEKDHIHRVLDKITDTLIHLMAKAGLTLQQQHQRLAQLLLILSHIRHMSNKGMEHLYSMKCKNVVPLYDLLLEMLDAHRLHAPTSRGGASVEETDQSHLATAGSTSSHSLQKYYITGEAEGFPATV
# Summary of the method: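 Human cervical HeLa cells were treated for 8 hours, after which ERE-driven GFP induction was measured by fluorescence microscopy; increases over DMSO baseline defined activity.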
# [4] = target: Estrogen receptor (Homo sapiens) (UniProt P03372); experiment: OT_ERa_GFPERaERE_0120: Odyssey Thera (OT) 2-hour HeLa Transcription Induction Assay for Estrogen Receptor (AID 2283382)
# Summary of the method: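 Cells (human cervical HeLa) receive compound, incubate 2 hours, then are imaged for fluorescent reporter induction. Images are quantified by high content analysis, and activity is fitted as gain of signal against DMSO.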
# [5] = target: Bile acid receptor (Homo sapiens) (UniProt Q96RI1); experiment: OT_FXR_FXRSRC1_1440: Odyssey Thera (OT) 24-hour HEK293T Protein-Complementation Assay for Farnesoid X receptor/SRC-1 Co-activator (AID 2283384)
# Bile acid receptor (Homo sapiens), sequence (Q96RI1 whole entry, looked up, the tested form may be a part): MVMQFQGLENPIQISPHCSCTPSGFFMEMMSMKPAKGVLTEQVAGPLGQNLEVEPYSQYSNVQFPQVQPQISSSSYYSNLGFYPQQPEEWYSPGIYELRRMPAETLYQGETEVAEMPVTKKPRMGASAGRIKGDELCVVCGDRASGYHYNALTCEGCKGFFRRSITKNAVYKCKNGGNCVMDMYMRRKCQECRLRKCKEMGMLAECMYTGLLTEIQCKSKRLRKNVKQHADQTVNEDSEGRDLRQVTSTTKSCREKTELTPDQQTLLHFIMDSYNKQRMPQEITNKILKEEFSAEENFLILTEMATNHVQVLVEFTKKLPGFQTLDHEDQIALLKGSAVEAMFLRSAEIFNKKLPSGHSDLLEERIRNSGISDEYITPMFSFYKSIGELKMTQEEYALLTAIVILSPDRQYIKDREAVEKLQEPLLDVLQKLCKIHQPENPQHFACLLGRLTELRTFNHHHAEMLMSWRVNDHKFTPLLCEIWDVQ
# Summary of the method: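 Measures ligand-driven FXR–SRC-1 co-activator recruitment in HEK293T via fragment complementation, fluorescence intensity at 24 h. DMSO served as negative control and baseline for gain-of-signal fitting.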
# [6] = target: Retinoic acid receptor alpha (Homo sapiens) (UniProt P10276); experiment: NVS_NR_hRARa_Agonist: NovaScreen (NVS) Nuclear Receptor Binding Assay for human Retinoic Acid Alpha Receptor Agonism (RAR) (AID 2283361)
# Retinoic acid receptor alpha (Homo sapiens), sequence (P10276 whole entry, looked up): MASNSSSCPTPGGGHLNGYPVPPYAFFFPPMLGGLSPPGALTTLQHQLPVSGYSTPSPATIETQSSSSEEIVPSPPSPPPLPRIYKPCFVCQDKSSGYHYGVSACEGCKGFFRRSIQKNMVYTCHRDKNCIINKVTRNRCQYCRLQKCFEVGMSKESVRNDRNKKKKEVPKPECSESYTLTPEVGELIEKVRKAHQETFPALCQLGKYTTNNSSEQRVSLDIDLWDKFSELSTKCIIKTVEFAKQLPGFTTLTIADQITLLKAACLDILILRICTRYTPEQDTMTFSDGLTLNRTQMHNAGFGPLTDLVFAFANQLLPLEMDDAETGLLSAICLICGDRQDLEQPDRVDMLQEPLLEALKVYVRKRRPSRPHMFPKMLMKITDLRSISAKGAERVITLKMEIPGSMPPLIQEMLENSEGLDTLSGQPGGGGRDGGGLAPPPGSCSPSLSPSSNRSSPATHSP
# Summary of the method: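 TR-FRET signal, 2 h post-dosing; cell-free extracted protein; DMSO = baseline, positive fitting direction; 25 uM single-point duplicate, then concentration series for actives.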
# [7] = target: Retinoic acid receptor RXR-alpha (Homo sapiens) (UniProt P19793); experiment: OT_NURR1_NURR1RXRa_1440: Odyssey Thera (OT) 24-hour HEK293T Protein Complementation Assay for Nurr1/retinoid X receptor (RXR) (AID 2283386)
# Retinoic acid receptor RXR-alpha (Homo sapiens), sequence (P19793 whole entry, looked up, the tested form may be a part): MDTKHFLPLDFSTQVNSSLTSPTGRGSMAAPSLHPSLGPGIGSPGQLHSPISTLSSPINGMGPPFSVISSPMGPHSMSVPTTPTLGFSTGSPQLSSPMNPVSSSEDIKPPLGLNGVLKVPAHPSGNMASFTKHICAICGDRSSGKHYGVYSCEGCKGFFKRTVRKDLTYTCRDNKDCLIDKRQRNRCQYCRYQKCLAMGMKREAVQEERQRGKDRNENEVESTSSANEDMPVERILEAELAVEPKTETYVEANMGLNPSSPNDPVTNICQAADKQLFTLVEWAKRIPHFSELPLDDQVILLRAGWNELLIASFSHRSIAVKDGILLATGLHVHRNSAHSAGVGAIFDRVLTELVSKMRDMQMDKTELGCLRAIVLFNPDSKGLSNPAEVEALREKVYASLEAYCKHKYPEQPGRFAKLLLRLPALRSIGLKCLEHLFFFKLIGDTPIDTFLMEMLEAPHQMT
# Summary of the method: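 Steps: fragment-tagged Nurr1 and RXRα expressed in HEK293T; compounds added; after 24 h, complemented reporter quantified by fluorescence intensity; signal increase over DMSO fitted as the single endpoint.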
# [8] = target: Glucocorticoid receptor (Homo sapiens) (UniProt P04150); experiment: NVS_NR_hGR: NovaScreen (NVS) Nuclear Receptor Binding Assay for human Glucocorticoid Receptor (GR) (AID 2283363);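 as to AC50: activity is loss of specific radioligand binding signal relative to DMSO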
# Glucocorticoid receptor (Homo sapiens), sequence (P04150 whole entry, looked up): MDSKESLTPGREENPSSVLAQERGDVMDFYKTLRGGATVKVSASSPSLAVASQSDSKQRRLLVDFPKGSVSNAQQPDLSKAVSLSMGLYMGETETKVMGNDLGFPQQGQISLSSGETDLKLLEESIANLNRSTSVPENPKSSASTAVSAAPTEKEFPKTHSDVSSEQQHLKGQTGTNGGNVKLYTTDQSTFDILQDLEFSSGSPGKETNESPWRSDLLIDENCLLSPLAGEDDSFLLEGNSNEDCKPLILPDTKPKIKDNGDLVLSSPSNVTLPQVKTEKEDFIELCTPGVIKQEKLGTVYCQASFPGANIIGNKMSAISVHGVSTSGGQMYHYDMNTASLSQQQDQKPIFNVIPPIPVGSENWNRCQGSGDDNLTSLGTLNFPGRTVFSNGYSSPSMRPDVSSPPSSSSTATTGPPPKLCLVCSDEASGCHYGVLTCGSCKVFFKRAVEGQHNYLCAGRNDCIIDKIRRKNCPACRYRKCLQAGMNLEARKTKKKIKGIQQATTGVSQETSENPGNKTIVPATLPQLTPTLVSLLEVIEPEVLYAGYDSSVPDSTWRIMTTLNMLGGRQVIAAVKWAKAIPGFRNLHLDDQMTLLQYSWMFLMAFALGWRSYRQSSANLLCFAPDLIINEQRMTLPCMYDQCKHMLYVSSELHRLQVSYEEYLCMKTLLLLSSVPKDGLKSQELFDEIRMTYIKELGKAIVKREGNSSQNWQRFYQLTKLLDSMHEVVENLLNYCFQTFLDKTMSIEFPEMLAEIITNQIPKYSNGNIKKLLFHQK
# Summary of the method: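 Filter scintillation readout of tritiated/iodinated radioligand displaced by test chemical; cell-free extracted protein; 16 h. DMSO = negative control/baseline. Duplicate single-point 25 uM screen, then concentration-response on actives.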
# [9] = target: Retinoic acid receptor RXR-alpha (Homo sapiens) (UniProt P19793); experiment: OT_NURR1_NURR1RXRa_0480: Odyssey Thera (OT) 8-hour HEK293T Protein Complementation Assay for Nurr1/retinoid X receptor (RXR) (AID 2283385)
# Summary of the method: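 Interaction of bait and prey reconstitutes a functional reporter, whose fluorescence was measured in HEK293T cells dosed with compound for 8 hours. Signal gain relative to DMSO defined the single endpoint.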
# [10] = target: Peroxisome proliferator-activated receptor gamma (Homo sapiens) (UniProt P37231); experiment: NVS_NR_hPPARg: NovaScreen (NVS) Nuclear Receptor Binding Assay for human Peroxisome Proliferator-activated Receptor gamma (PPARg) (AID 2283370)
# Peroxisome proliferator-activated receptor gamma (Homo sapiens), sequence (P37231 whole entry, looked up): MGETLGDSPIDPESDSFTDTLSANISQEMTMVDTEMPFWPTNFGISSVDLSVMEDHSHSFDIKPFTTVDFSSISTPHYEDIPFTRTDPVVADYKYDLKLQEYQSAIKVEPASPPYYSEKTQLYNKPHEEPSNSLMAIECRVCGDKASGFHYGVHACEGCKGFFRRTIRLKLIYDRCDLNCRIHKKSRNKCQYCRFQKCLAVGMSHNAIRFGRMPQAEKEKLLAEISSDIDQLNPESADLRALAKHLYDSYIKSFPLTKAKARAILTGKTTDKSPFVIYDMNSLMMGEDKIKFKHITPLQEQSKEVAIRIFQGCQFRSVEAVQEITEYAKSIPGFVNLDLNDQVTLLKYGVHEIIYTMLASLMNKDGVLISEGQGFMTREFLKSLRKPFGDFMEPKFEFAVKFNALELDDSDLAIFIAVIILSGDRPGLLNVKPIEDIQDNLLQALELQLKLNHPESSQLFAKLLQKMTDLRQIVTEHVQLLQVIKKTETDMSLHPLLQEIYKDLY
# Summary of the method: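 Extracted receptor protein, cell-free; compound incubated 2 h then fluorescence polarization read. Baseline: DMSO. Actives from 25 uM duplicate screen re-run across concentrations.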
# [11] = target: human Thyroid Receptor Alpha (TRa), THRA (gene 7067) (UniProt P10827); experiment: NVS_NR_hTRa_Antagonist: NovaScreen (NVS) Nuclear Receptor Binding Assay for human Thyroid Receptor Alpha Antagonism (TRa) (AID 2283362);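 also: activity is loss of signal relative to DMSO baseline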
# Summary of the method: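 In this biochemical format, receptor protein is dosed with chemical and read after 1 hour via AlphaLISA. Decreases from the DMSO baseline indicate antagonist activity; screening used 25 uM in duplicate before concentration-response confirmation.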
# [12] = target: PGR (gene 5241) (UniProt P06401); experiment: NVS_NR_hPR: NovaScreen (NVS) Nuclear Receptor Binding Assay for human Progestron Receptor (PR) (AID 2283360);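 also: active means loss of bound radioligand signal versus DMSO baseline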
# Summary of the method: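 Competitive displacement of a labelled radioligand from T47D-derived receptor protein is measured in a cell-free format. Initial testing uses 25 uM in duplicate, with positive and negative controls on every plate.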
# [13] = target: rat Serotonin Transporter (SERT), Slc6a4 (gene 25553) (UniProt P31652); experiment: NVS_TR_rSERT: NovaScreen (NVS) Transporter Assay for rat Serotonin Transporter (SERT) (AID 2283375)
# Summary of the method: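 Using rat forebrain membrane SERT, test chemicals compete with a radioligand for 1 hour, and bound counts are taken by filter-based scintillation. Screening starts at 25 uM in duplicate, followed by concentration series for actives.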
# [14] = target: human Norepinephrine Transporter (NET), SLC6A2 (gene 6530) (UniProt P23975); experiment: NVS_TR_hNET: NovaScreen (NVS) Transporter Assay for human Norepinephrine Transporter (NET) (AID 2283377);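 also: cell-free membrane protein extracted from CHO cells expressing human NET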
# Summary of the method: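 CHO cell extracts expressing the transporter; tritiated or iodinated tracer displaced competitively; filtration plus scintillation readout at 1 h. Single-point duplicates at 25 uM, concentration series for follow-up; activity = signal drop relative to DMSO.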
# [15] = target: mouse Estrogen Receptor alpha (Era), Esr1 (gene 13982) (UniProt P19785); experiment: NVS_NR_mERa: NovaScreen (NVS) Nuclear Receptor Binding Assay for mouse Estrogen Receptor alpha (Era) (AID 2283378);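 also: hit means loss of bound radioligand signal relative to DMSO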
# mouse Estrogen Receptor alpha (Era), Esr1 (gene 13982), sequence (P19785 whole entry, looked up): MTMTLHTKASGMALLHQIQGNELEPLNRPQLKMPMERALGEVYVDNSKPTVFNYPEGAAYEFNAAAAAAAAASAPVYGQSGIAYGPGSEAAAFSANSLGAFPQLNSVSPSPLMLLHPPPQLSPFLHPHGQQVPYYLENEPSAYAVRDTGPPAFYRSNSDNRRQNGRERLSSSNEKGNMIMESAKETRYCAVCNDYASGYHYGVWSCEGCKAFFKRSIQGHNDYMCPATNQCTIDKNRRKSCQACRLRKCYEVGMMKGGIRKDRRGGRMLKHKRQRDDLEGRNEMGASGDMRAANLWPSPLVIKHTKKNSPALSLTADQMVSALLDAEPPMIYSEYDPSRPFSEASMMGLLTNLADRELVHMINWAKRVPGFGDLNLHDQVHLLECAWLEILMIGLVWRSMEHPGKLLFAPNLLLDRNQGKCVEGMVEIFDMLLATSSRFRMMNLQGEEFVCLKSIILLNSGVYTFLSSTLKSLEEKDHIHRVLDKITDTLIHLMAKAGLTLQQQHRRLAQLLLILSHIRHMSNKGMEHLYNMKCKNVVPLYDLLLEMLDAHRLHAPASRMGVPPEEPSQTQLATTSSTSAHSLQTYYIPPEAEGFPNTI
# Summary of the method: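 Measurements come from scintillation counting after filtration, taken 18 hours after chemicals were added to a cell-free mouse Era preparation with radioligand. Screening was duplicate at 25 uM, with concurrent positive and negative controls and confirmatory concentration series for actives.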
# [16] = target: Agonist Androgen Response Element (ARE), AR (gene 367) (UniProt P10275); experiment: OT_AR_ARELUC_AG_1440: Odyssey Thera (OT) 24-hour CHO-K1 Luciferase Assay for Agonist Androgen Response Element (ARE) (AID 2283379)
# Summary of the method: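 Gain-of-signal reporter endpoint: cells (CHO-K1, hamster) are treated 24 h, luciferin/ATP reagent added, and luminescence compared with DMSO baseline.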
smiles,measurement,setting,value
CCCCNS(=O)(=O)c1ccccc1,outcome,[1],inactive
same,outcome,[2],inactive
same,outcome,[3],inactive
same,outcome,[4],inactive
same,outcome,[5],inactive
CCCCNS(=O)(=O)c1ccc(C)cc1,outcome,[6],inactive
same,outcome,[1],inactive
same,outcome,[3],inactive
same,outcome,[4],inactive
same,outcome,[7],inactive
CCCCCCCCCC[N+](C)(CCCCCCCCCC)CCC[Si](OC)(OC)OC,AC50,[6],25 µM (active)
same,outcome,[8],inactive
same,AC50,[1],4.21 µM (active)
same,outcome,[2],inactive
same,AC50,[4],81.9 µM (active)
same,AC50,[9],11.7 µM (active)
same,AC50,[7],11.6 µM (active)
C/C=C/C=C/CCCCCCCO,AC50,[1],25 µM (active)
same,outcome,[10],inactive
same,outcome,[4],inactive
same,outcome,[9],inactive
same,AC50,[7],5.06 µM (active)
CCc1cccc(CC)c1,outcome,[8],inactive
CC(C)(C)C1CCC(=O)CC1,outcome,[1],inactive
same,outcome,[2],inactive
same,outcome,[3],inactive
same,outcome,[4],inactive
same,outcome,[5],inactive
same,outcome,[9],inactive
same,outcome,[7],inactive
CN(C)c1ccc2nc3ccc(=[N+](C)C)cc-3sc2c1,AC50,[6],32.7 µM (active)
same,AC50,[11],7.57 µM (active)
same,AC50,[2],14.7 µM (active)
same,AC50,[4],28.2 µM (active)
same,AC50,[9],26.3 µM (active)
same,AC50,[7],15.3 µM (active)
CC(C)CCCCCOC(=O)CS,outcome,[12],inactive
Cc1ccc([N+](=O)[O-])cc1N,outcome,[12],inactive
same,outcome,[1],inactive
same,outcome,[10],inactive
same,outcome,[13],inactive
same,outcome,[14],inactive
same,outcome,[2],inactive
same,outcome,[3],inactive
same,outcome,[4],inactive
same,outcome,[5],inactive
same,outcome,[9],inactive
same,outcome,[7],inactive
CCCCCCCOC(=O)c1ccc(O)cc1,AC50,[8],7.77 µM (active)
same,AC50,[10],12.3 µM (active)
same,outcome,[15],inactive
same,AC50,[2],5.06 µM (active)
same,AC50,[4],3.08 µM (active)
same,AC50,[7],90.7 µM (active)
COc1ccc(-c2coc3cc(O)cc(O)c3c2=O)cc1,outcome,[1],inactive
same,outcome,[15],inactive
same,AC50,[2],2.61 µM (active)
same,AC50,[3],8.5 µM (active)
same,AC50,[4],12.4 µM (active)
CCOC(=O)c1ccc(C)cc1,outcome,[1],inactive
same,outcome,[10],inactive
same,outcome,[2],inactive
same,outcome,[3],inactive
same,outcome,[4],inactive
same,outcome,[9],inactive
same,outcome,[7],inactive
CC(C)(C)NC(=O)[C@H]1CC[C@H]2[C@@H]3CC[C@H]4NC(=O)C=C[C@]4(C)[C@H]3CC[C@]12C,outcome,[1],inactive
same,outcome,[10],inactive
same,outcome,[15],inactive
same,outcome,[3],inactive
same,AC50,[5],3.77 µM (active)
C=C1C[C@H]2[C@@H]3C=C(C)C4=CC(=O)CC[C@]4(C)[C@H]3CC[C@]2(C)[C@@]1(OC(C)=O)C(C)=O,AC50,[8],0.00144 µM (active)
same,AC50,[1],4.1 µM (active)
same,outcome,[10],inactive
same,AC50,[15],29.2 µM (active)
same,AC50,[16],0.0079 µM (active)
same,outcome,[2],inactive
same,outcome,[4],inactive
same,AC50,[9],27.5 µM (active)
same,AC50,[7],49.5 µM (active)
CC(C)COC(=O)CC(C(=O)OCC(C)C)S(=O)(=O)O (stereo unspecified),AC50,[1],25 µM (active)
same,outcome,[10],inactive
same,outcome,[2],inactive
same,outcome,[3],inactive
same,outcome,[4],inactive
same,outcome,[7],inactive
